Most compounds without a hit are left out; they make up all but 2.4% or so of the library.
D2 PAM-1 – positive allosteric modulators of human D2 dopamine receptor; P14416; potentiation, % at 10 µM; AID 485347; HEK293 T-REx D2, calcium flux, EC20 dopamine potentiation; 0.34% of 340,000 active;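 active = potentiation over 3 SD above the plate norm, cut at about 30% in these data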; note: 0% is about no effect
Target sequence (P14416 whole entry, looked up): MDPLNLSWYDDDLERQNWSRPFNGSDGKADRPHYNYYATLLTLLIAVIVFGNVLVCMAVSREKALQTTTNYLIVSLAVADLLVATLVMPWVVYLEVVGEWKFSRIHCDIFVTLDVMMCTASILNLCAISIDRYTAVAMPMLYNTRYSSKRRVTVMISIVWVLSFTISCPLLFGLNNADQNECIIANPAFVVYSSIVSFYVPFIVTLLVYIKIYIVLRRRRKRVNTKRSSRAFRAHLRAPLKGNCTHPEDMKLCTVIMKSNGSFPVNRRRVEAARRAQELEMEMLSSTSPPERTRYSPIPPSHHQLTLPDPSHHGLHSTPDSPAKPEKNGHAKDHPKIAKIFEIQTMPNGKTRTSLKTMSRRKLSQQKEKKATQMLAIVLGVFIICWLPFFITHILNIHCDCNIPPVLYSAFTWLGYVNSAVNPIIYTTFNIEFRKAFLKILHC
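Potentiation of an EC20 dopamine calcium response is measured in a force-coupled, tetracycline-inducible Hek293 Trex D2 line. Compound-only kinetic reads over 180 s flag agonists before dopamine addition.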
D2 antagonist – antagonizes the human D2 dopamine receptor; P14416; HEK293 TREx D2 cells, calcium flux, dopamine EC80; inhibition, % at 10 µM; 2% of 340,000 active; AID 485344; in the data active = inhibition above about 30%; inactive = below that, where a call was filed; note: 0% is about no effect
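Calcium mobilization kinetics were recorded at 1 s intervals in tetracycline-induced HEK293 T-REx D2 cells, first for 180 s after compound addition and then 180 s after EC80 dopamine.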
D2 ag-1 – agonists of human D2 dopamine receptor (beta-arrestin) | activation, % (no concentration beside the values) | 0.084% of 360,000 active | DiscoveRx PathHunter D2 beta-arrestin, luminescence, 90 min; 100% = 57 uM dopamine signal | AID 624465; in the data active = activation above about 40%; inconclusive = between about 15% and that limit
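DiscoveRx PathHunter D2 beta-arrestin cells (2,100/well) attached overnight, then compound-stimulated 90 min at 37 C in HBSS/10 mM HEPES/0.1% Tween-20 buffer; beta-galactosidase complementation read by luminescence after 1 h at ambient temperature. Dopamine 57 uM final (EC100) as control.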
D2 ag-2 – D2 dopamine receptor (human) agonism; activation, % at 2 µM; 0.53% of 340,000 active; P14416; HEK293 T-REx D2 cells, calcium flux agonist mode;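 active = activation over 3 SD above normal in the single-dose calcium agonist read, cut at about 30% in these data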; note: 0% is about no effect
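Calcium-flux readout, 1 cycle/sec over 180 s following compound pin transfer, in inducible HEK293 Trex D2 cells (force-coupled); dopamine controls included. Positive calcium responses during this window marked compounds as potential agonists.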
D2 PAM-2 – positive allosteric modulators of human D2 dopamine receptor; P14416; potentiation, % (no concentration beside the values); 0.23% of 360,000 active; DiscoveRx D2 beta-arrestin cells, luminescence, 90 min; 100% = 57 uM dopamine signal; in the data active = potentiation above about 50%; inconclusive = mostly about 30% to 49%
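D2 cells co-treated with compound plus 50 nM dopamine (EC20) for 90 min at 37 deg C to detect potentiation. Beta-arrestin recruitment was read as enzyme-fragment luminescence after 1 h at ambient temperature. Full response was set by 57 uM dopamine.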
* hit, by the source's call.

`CCN(CC)C(=O)N1CCN(Cc2ccc3c(c2)OCO3)CC1` gave D2 PAM-1 -10.4, D2 antagonist -16.3, D2 ag-1 -1.6, D2 ag-2 33.1* and D2 PAM-2 -3.7.
`CC(=O)CCn1c(=O)n(CCC(C)=O)c(=O)n(CCC(C)=O)c1=O` gave D2 PAM-1 35.8*, D2 antagonist 23.7, D2 ag-1 0.2, D2 ag-2 -0.7 and D2 PAM-2 -5.0.
For O=C(C1CCCO1)N1CCN(C(=S)Nc2ccc(F)cc2)CC1 (stereo unspecified) the results were D2 PAM-1 0.6, D2 antagonist 41.0*, D2 ag-1 1.8, D2 ag-2 1.4 and D2 PAM-2 -4.3.
Screening O=C(O)c1cc(-c2ccccc2)nn1Cc1ccccc1 returned D2 PAM-1 4.9 and D2 ag-2 -0.4.
For COc1ccc(NC(=O)c2ccc(OCC3CCCO3)cc2)cc1Cl (stereo unspecified) the results were D2 PAM-1 -3.5, D2 antagonist 47.4*, D2 ag-1 7.7, D2 ag-2 1.2 and D2 PAM-2 25.4.
Screening Cc1ccc(Nc2nc3nonc3nc2Nc2cccc(C(F)(F)F)c2)cc1Cl returned D2 PAM-1 -26.1 and D2 ag-2 6.6.
O=C(Cn1cc(SCc2ccc(F)cc2)c2ccccc21)N1CCCCC1 was read as D2 PAM-1 0.8.
For CC(NC(=O)C1CCN(C(=O)c2ccc(F)cc2)CC1)c1ccc(-n2ccnc2)cc1 (stereo unspecified) the results were D2 PAM-1 9.0, D2 antagonist 31.0*, D2 ag-1 6.1, D2 ag-2 1.8 and D2 PAM-2 -8.0.
For CCOC(=O)c1c(NC(=O)Nc2cccc(Cl)c2)sc(C)c1C the results were D2 PAM-1 -4.7, D2 antagonist -10.3, D2 ag-1 0.4, D2 ag-2 0.3 and D2 PAM-2 -2.4.
`Cc1cccc(N2CCN(C(=O)c3cnn(-c4ccccc4)c3C3CCN(C(=O)OC(C)(C)C)CC3)CC2)c1C` gave D2 PAM-1 3.2 and D2 ag-2 -1.3.
For CCN(c1ccccc1)S(=O)(=O)c1ccc(Cl)c(NC(=O)CN2CCCCCC2)c1 the results were D2 PAM-1 -10.0, D2 antagonist 0.8, D2 ag-1 1.7, D2 ag-2 1.0 and D2 PAM-2 -4.9.
For Cc1ccc(Cn2c(=N)c(C(=O)NCc3ccco3)cc3c(=O)n4ccccc4nc32)cc1 the results were D2 PAM-1 -25.0, D2 antagonist 82.9*, D2 ag-1 -3.1, D2 ag-2 -0.6 and D2 PAM-2 -43.3.
CCc1ccccc1NC1Nc2cc(C)nn2S1 (stereo unspecified) was read as D2 PAM-1 56.5*, D2 antagonist 7.7, D2 ag-1 -3.9, D2 ag-2 0.3 and D2 PAM-2 -8.3.
COc1ccc(Oc2ncnc3sccc23)cc1 was read as D2 PAM-1 6.8, D2 antagonist 9.2, D2 ag-1 -2.4, D2 ag-2 -0.1 and D2 PAM-2 2.3.
For COc1ccc(C(=O)Nc2ccc(-c3nc4ncccc4o3)cc2C)cc1Br the results were D2 PAM-1 -5.0.
For CCc1ccccc1NC(=O)CSc1ncc2c(n1)-c1ccccc1N(Cc1ccc(C)cc1)S2(=O)=O the results were D2 PAM-1 -2.7 and D2 ag-2 0.1.
COc1cc(C(=O)NC(C)c2ccc(-n3ccnc3)cc2)cc(OC)c1C (stereo unspecified) was read as D2 PAM-1 31.4*, D2 antagonist 7.8, D2 ag-1 -2.7, D2 ag-2 -1.1 and D2 PAM-2 -21.5.
Screening CC1(C)CC(=O)C(=Cc2cn(-c3ccccc3)nc2-c2ccc(Cl)cc2)C(=O)C1 returned D2 PAM-1 5.0, D2 antagonist 32.3*, D2 ag-1 -1.8, D2 ag-2 -0.3 and D2 PAM-2 -7.0.
For Clc1ccc2nc(C3CCN(Cc4ccccc4)CC3)[nH]c2c1 the results were D2 PAM-1 -18.0, D2 antagonist 52.5*, D2 ag-1 -1.5, D2 ag-2 -1.1 and D2 PAM-2 -18.3.
`OCCCN1CCN(CCOc2ccccc2-c2ccccc2)CC1` gave D2 PAM-1 -28.4, D2 antagonist 66.6*, D2 ag-1 -3.0, D2 ag-2 -0.1 and D2 PAM-2 -10.7.
For CC1CC(C)CN(C(=O)/C=C/c2ccc(S(=O)(=O)N3CCOCC3)cc2)C1 (stereo unspecified) the results were D2 PAM-1 -1.8, D2 antagonist 30.4*, D2 ag-1 -5.8, D2 ag-2 0.1 and D2 PAM-2 9.6.
COc1ccc(NC(=O)Cn2cc(C(=O)c3ccc(C)c(C)c3)c(=O)c3cc(OC)ccc32)cc1 was read as D2 PAM-1 -19.3.
Screening Cc1cccc(/C(N)=N/OC(=O)N2c3ccccc3Sc3ccccc32)c1 returned D2 PAM-1 6.7, D2 antagonist -17.6, D2 ag-1 inconclusive, D2 ag-2 -0.2 and D2 PAM-2 51.4*.
Screening CCOC(=O)C1CCN(Cc2ccccn2)CC1 returned D2 PAM-1 -15.0, D2 antagonist -5.9 and D2 ag-2 27.0.
Screening c1ccc2c(OCCCN3CCCCCC3)cccc2c1 returned D2 PAM-1 -32.1, D2 antagonist 73.9*, D2 ag-1 -2.4, D2 ag-2 -0.4 and D2 PAM-2 -79.3.
COc1ccc(CNC(=O)c2ccc3c(c2)CCN3S(=O)(=O)c2ccc(Cl)cc2)cc1 was read as D2 PAM-1 6.8 and D2 ag-2 1.6.
Screening Cc1cc(C)c(NC(=O)C(C)N2CCCCCC2)c(C)c1 (stereo unspecified) returned D2 PAM-1 1.4, D2 antagonist -10.8, D2 ag-1 -2.5, D2 ag-2 -0.2 and D2 PAM-2 -4.4.
For Cc1ccc(C(=O)N2CCOCC2)cc1S(=O)(=O)Nc1cccc(C)c1C the results were D2 PAM-1 -0.9, D2 antagonist 41.6*, D2 ag-1 -1.6, D2 ag-2 0.4 and D2 PAM-2 -2.0.
`COc1ccc(OCc2cc(C(=O)N(C)CCC3CCOCC3)no2)c(Cl)c1` gave D2 PAM-1 -17.5, D2 antagonist 65.2*, D2 ag-1 -5.8, D2 ag-2 -0.9 and D2 PAM-2 -4.8.
For COc1ccc(NC(=O)Cn2cnc3c(oc4ccccc43)c2=O)cc1OC the results were D2 PAM-1 -15.9 and D2 ag-2 -1.2.
Screening COc1c(Cl)cccc1-c1cn2ccc(C)cc2n1 returned D2 PAM-1 -14.8, D2 antagonist 34.8*, D2 ag-1 2.6, D2 ag-2 0.1 and D2 PAM-2 -5.9.
For COc1cc(C(CC(=O)Nc2ccc(Br)cn2)N2Cc3ccccc3C2=O)cc(OC)c1OC (stereo unspecified) the results were D2 PAM-1 2.6 and D2 ag-2 -0.7.
For O=C(Nc1ccc(S(=O)(=O)N2CCCC2)cc1)c1ccc(CN2CCc3ccccc3C2)cc1 the results were D2 PAM-1 -16.2, D2 antagonist 64.0*, D2 ag-1 1.3, D2 ag-2 2.7 and D2 PAM-2 -36.4.
